The values that follow come from PubChem BioAssay.

Results with a measured potency or affinity are listed apart. Values without a mark were called inactive. The source made the active and inactive calls.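 How the source made its calls, unless noted: active means a dose-response fit showing signal loss, with half-maximal concentration no higher than twice the top tested dose; inconclusive means flat fit between 30% and 70% signal loss, or poor fit; inactive means the rest.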

Assay [1] in a line: inducers of Cryptococcus neoformans cell lysis, dose response, AK release luminescence, cherry-picks (AID 687000;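 active means fitted dose curve reaches 40% lysis signal rise at or below the highest valid concentration tested for that sample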;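 further: luminescent detection of adenylate kinase leaking from lysed yeast; 0% = median neutral control signal and 100% = double that signal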).
Assay [2] is described as follows: HepG2 cell cytotoxicity, dose response, cytotoxicity control, cherry-picks, set 2 (AID 687002).
The nature of assay [3]: HeLa cell cytotoxicity, dose response, cytotoxicity control, ATP luminescence, cherry-pick samples (AID 687004;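 active means a fitted half-maximal concentration no higher than twice the top valid tested dose, with signal falling as cells die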;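 further: 0% = neutral control median and -100% = staurosporine 10 µM control median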).
Assay [4] is described as follows: HepG2 cell cytotoxicity, dose response, cytotoxicity control, plate reader, cherry-pick, antagonist series (AID 743416; call rule not given here;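 further: 0% = neutral control wells and -100% = positive control wells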).

For the molecule `O=C(C[C@@H]1CC[C@@H]2[C@H](COC[C@@H](O)CN2C(=O)Nc2ccc(Cl)cc2)O1)NC1Cc2ccccc2C1`, the molecule was classed as inactive in assay [1], in assay [2] and in assay [3].
Take `N#Cc1ccc(C23CC4(C2)[C@H](CN(Cc2ccc(C(F)(F)F)cc2)[C@@H]4c2ccccc2)C3c2ccccc2)cc1` (some centres undefined): the molecule was classed as inactive in assay [1], in assay [2] and in assay [3].
Take `O=C(CN(c1ccccc1)S(=O)(=O)c1ccc(F)cc1)NC1CCCCCC1`: the molecule was called inactive in assay [1], in assay [2] and in assay [3].
As for `COc1ccccc1NC(=O)c1cn(C)c(=O)c2cc(OC)c(OC)cc12`, the outcome in assay [1], in assay [2] and in assay [3] was inactive.
For the molecule `Fc1ccccc1CNC(=S)NCc1ccc(Cl)cc1`, the molecule was classed as inactive in assay [1], in assay [2] and in assay [3].
For the molecule `C[C@H](CO)N1C[C@H](C)[C@@H](CN(C)C(=O)Nc2ccc3c(c2)OCO3)Oc2ccc(NS(=O)(=O)c3cccs3)cc2C1=O`, the outcome in assay [1], in assay [2] and in assay [3] was inactive.
Consider `Cc1ccccc1NC(=O)C(NC1CCCCC1)C(C)C` (centres undefined), for which the call in assay [1], in assay [2] and in assay [3] was inactive.
Consider `O=C(c1cccs1)N1CCN(c2nc3ccccc3s2)CC1`, for which the call in assay [1], in assay [2] and in assay [3] was inactive.
Consider `Cc1cc(C)c(NC(=O)CN(C2CCCCC2)C2CCCCC2)c(C)c1`, for which the result in assay [1], in assay [2] and in assay [3] was inactive.
As for `O=C(c1ccco1)N1N=C(c2cccs2)CC1c1ccco1` (centres undefined), the molecule was classed as inactive in assay [1], in assay [2] and in assay [3].
For `CCOC(=O)CSc1ncnc2c1cnn2-c1ccc(Cl)cc1`, the result in assay [1], in assay [2] and in assay [3] was inactive.
On to `C[C@@H]1CN([C@@H](C)CO)S(=O)(=O)c2ccc(C3=CCCC3)cc2O[C@@H]1CN(C)Cc1ccccc1F`, for which the call in assay [1], in assay [2] and in assay [3] was inactive.
For the molecule `CC(C)(C)SCCNC(=O)CN(c1ccccc1)S(=O)(=O)c1ccccc1`, the result in assay [1], in assay [2] and in assay [3] was inactive.
Regarding `C[C@H](NC(=O)C[C@H]1CC[C@@H](NC(=O)Cc2ccccn2)[C@@H](CO)O1)c1ccccc1`, the call in assay [1], in assay [2] and in assay [3] was inactive.
With `Cc1ccc(C(=O)NC(=S)Nc2cccc(NC(=O)c3ccccc3)c2)cc1[N+](=O)[O-]`, the molecule was classed as inactive in assay [1], in assay [2] and in assay [3].
In the case of `Cc1ccccc1OCC(=O)NCc1ccccc1`, the call in assay [1], in assay [2] and in assay [3] was inactive.
With `C[C@H](CO)N1C[C@H](C)[C@H](CN(C)Cc2ccccc2F)Oc2cc(C3=CCCC3)ccc2S1(=O)=O`, the result in assay [1] and in assay [3] was inactive.
`COCC#Cc1cnc2c(c1)C(=O)N([C@@H](C)CO)C[C@H](C)[C@H](CN(C)C(=O)Nc1ccc(OC)cc1)O2`: the molecule was called inactive in assay [1], in assay [2] and in assay [3].
Consider `Cc1noc(C)c1NC(=O)N(C)C[C@@H]1Oc2ccc(NC(=O)NC(C)C)cc2CC(=O)N([C@@H](C)CO)C[C@@H]1C`, for which the outcome in assay [1], in assay [2] and in assay [3] was inactive.
`O=C(c1cccnc1)N1C[C@H]2[C@@H](c3ccccc31)[C@@H](CO)N2C(=O)Nc1ccc(F)cc1`: the molecule was called inactive in assay [1], in assay [2] and in assay [3].
As for `CCC(=O)Nc1ccc2c(c1)C(=O)N(C)C[C@H](OC)[C@@H](C)CN[C@H](C)CO2`, the result in assay [1], in assay [2] and in assay [3] was inactive.
On to `O=C(CSc1nc(CCC2CCCC2)nc2ccccc12)NCc1ccc2c(c1)OCO2`, for which the call in assay [1], in assay [2] and in assay [3] was inactive.
Turning to `O=C(c1ccco1)N1N=C(c2cccs2)CC1c1ccc(F)cc1` (centres undefined), the result in assay [1], in assay [2] and in assay [3] was inactive.
Take `C[C@H]1CN([C@@H](C)CO)C(=O)c2cc(-c3ccccc3)cnc2O[C@@H]1CN(C)C(=O)c1ccccn1`: the call in assay [1], in assay [2] and in assay [3] was inactive.
For `S=C(NCCc1cccc(Cl)c1)NC1CCCCC1`, the molecule was called inactive in assay [1], in assay [2] and in assay [3].
Take `Cc1ccc(C(=O)Nc2ccc3ncccc3c2)cc1`: the result in assay [1], in assay [2] and in assay [4] was inactive.
For `CC=Cc1ccc2n(c1=O)C[C@@H]1[C@@H](CO)[C@H](C(=O)NCc3ccc4c(c3)OCO4)[C@H]2N1C(=O)C1CC1` (mixture of isomers), the outcome in assay [1], in assay [2] and in assay [3] was inactive.
Consider `O=C(c1ccco1)N1N=C(c2cccs2)CC1c1cc([N+](=O)[O-])ccc1O` (centres undefined), for which the outcome in assay [1], in assay [2] and in assay [3] was inactive.
Take `O=C(NC[C@@H]1[C@@H](c2ccccc2)[C@H](CO)N1C(=O)C1CCC1)NC1CCCC1`: the call in assay [1], in assay [2] and in assay [3] was inactive.
For `Fc1cccc(CCN2C(=S)NC[C@@H]2Cc2ccccc2)c1`, the call in assay [1], in assay [2] and in assay [3] was inactive.
`Cc1ccc(N2C(=O)CC(N3CCN(c4ccc(F)cc4)CC3)C2=O)c(C)c1` (centres undefined): the molecule was called inactive in assay [1], in assay [2] and in assay [3].
Regarding `CCNC(=O)CN(c1ccc(Cl)cc1)S(=O)(=O)c1ccccc1`, the result in assay [1], in assay [2] and in assay [3] was inactive.
Regarding `CCNC(=O)C[C@H]1CC[C@@H](NC(=O)NC2CCCCC2)[C@H](CO)O1`, the call in assay [1], in assay [2] and in assay [3] was inactive.
Turning to `CCOC(=O)NCc1ccc2[nH]c(C)cc2c1`, the molecule was called inactive in assay [1], in assay [2] and in assay [3].
As for `C/C=C/c1ccc([C@@H]2[C@@H](CNC(=O)C3CCC3)N(C(=O)NCCC)[C@H]2CO)cc1`, the result in assay [1], in assay [2] and in assay [3] was inactive.
For `CCOc1cc(CNC)ccc1OCC(=O)NC(C)(C)C`, the result in assay [1], in assay [2] and in assay [3] was inactive.
Consider `O=C(CN(c1ccccc1)S(=O)(=O)c1ccccc1)Nc1ccc(F)cc1`, for which the molecule was classed as inactive in assay [1], in assay [2] and in assay [3].
For the molecule `Cc1ccc2nc(C)c3c(c2c1)OC(C(C)(Cl)Br)C3` (centres undefined), in assay [2], the result was inactive.
As for `CCCC(=O)Nc1ccc2c(c1)OC[C@H](C)N(Cc1ccccn1)C[C@H](C)[C@H](OC)CN(C)C2=O`, the call in assay [1], in assay [2] and in assay [3] was inactive.
For `O=C(CN(c1ccc(F)cc1)S(=O)(=O)c1ccccc1)NCCSC1CCCCC1`, the call in assay [1], in assay [2] and in assay [3] was inactive.
On to `Cc1cc(C)c(NC(=O)CN2CCN3CCCC3C2)c(C)c1` (centres undefined), for which the result in assay [1], in assay [2] and in assay [3] was inactive.
As for `Cc1ccccc1S(=O)(=O)N[C@@H]1CC[C@H](CCNS(=O)(=O)c2cccc(F)c2)O[C@H]1CO`, the outcome in assay [1], in assay [2] and in assay [3] was inactive.
As for `CC(C)CC#Cc1cnc2c(c1)C(=O)N([C@@H](C)CO)C[C@@H](C)[C@@H](CN(C)C(=O)c1cccc(F)c1)O2`, the outcome in assay [1], in assay [2] and in assay [3] was inactive.
`CNC(=O)CN(c1ccc(OC)cc1)S(=O)(=O)c1ccc(F)cc1`: the call in assay [1], in assay [2] and in assay [3] was inactive.
Turning to `COc1ccc(CN(C)C[C@H]2Oc3ccc(NS(C)(=O)=O)cc3CC(=O)N([C@@H](C)CO)C[C@H]2C)cc1`, the outcome in assay [1], in assay [2] and in assay [3] was inactive.
As to `CCCC(=O)Nc1ccc2c(c1)OC[C@@H](C)N(Cc1ccccn1)C[C@@H](C)[C@H](OC)CN(C)C2=O`, the result in assay [1], in assay [2] and in assay [3] was inactive.
For `CN1C[C@@H]2C(c3ccc(C(F)(F)F)cc3)C3(c4ccccc4)CC2(C3)[C@H]1c1ccccc1` (some centres undefined), the molecule was called inactive in assay [1], in assay [2] and in assay [3].
As to `CN1c2ccc(-c3ccc(F)cc3)cc2[C@H]2[C@H](CCN2S(=O)(=O)c2cccc(F)c2)[C@H]1CO`, the call in assay [1] and in assay [2] was inactive. The activity change, negative = cytotoxicity in assay [3] was 7.29% [at 6 µM].
As to `Cc1noc(C)c1S(=O)(=O)Nc1ccc2c(c1)C(=O)N([C@@H](C)CO)C[C@@H](C)[C@H](CN(C)Cc1ccc3c(c1)OCO3)OCCCC[C@H](C)O2`, the outcome in assay [1], in assay [2] and in assay [3] was inactive.
For `C[C@H]1CN([C@@H](C)CO)C(=O)c2cc(C#CCN(C)C)cnc2O[C@@H]1CN(C)C(=O)Nc1cccc(F)c1`, the outcome in assay [1], in assay [2] and in assay [3] was inactive.
With `CCCn1c(=S)[nH]c2cc(Cl)ccc21`, the call in assay [1], in assay [2] and in assay [3] was inactive.
As to `CNC[C@@H]1OCCCC[C@@H](C)Oc2ccc(NC(=O)NC(C)C)cc2C(=O)N([C@@H](C)CO)C[C@H]1C`, the molecule was called inactive in assay [1], in assay [2] and in assay [3].
Take `CCCNC(=O)C[C@H]1CC[C@H]2[C@@H](COC[C@@H](O)CN2S(=O)(=O)c2ccc(Oc3ccccc3)cc2)O1`: the call in assay [1], in assay [2] and in assay [3] was inactive.
On to `CCC(=O)N1[C@H](CO)[C@H](c2ccc(-c3ccc(F)cc3)cc2)[C@@H]1CNC(C)=O`, for which the call in assay [1], in assay [2] and in assay [3] was inactive.
For the molecule `Cc1noc(C)c1NC(=O)N(C)C[C@H]1Oc2ccc(NC(=O)C3CC3)cc2CC(=O)N([C@@H](C)CO)C[C@H]1C`, the call in assay [1], in assay [2] and in assay [3] was inactive.
For `COC(=O)C1=C(C)N(Cc2ccccc2)C(=S)N[C@H]1c1cccc(C(F)(F)F)c1`, in assay [2], the molecule was classed as inactive.
The same measure, in the same setting: as for `COC(=O)C1=C(C)N(Cc2ccc(F)cc2)C(=S)NC1c1ccc(Cl)cc1` (centres undefined), the entry is “inactive”.
For `COC(=O)C1=C(C)N(CC(C)C)C(=S)NC1c1ccc(Cl)cc1` (centres undefined), the molecule was called inactive in assay [2] and in assay [3].
For `Cc1c(C(=O)NC(=S)Nc2ccccc2N2CCCC2)cccc1[N+](=O)[O-]`, the outcome in assay [2] and in assay [3] was inactive.
For the molecule `COC(=O)C1=C(C)N(Cc2ccc(Cl)cc2)C(=S)NC1c1ccc(Br)cc1` (centres undefined), the molecule was classed as inactive in assay [2] and in assay [3].
As for `CCc1ccc(C(C)NC(=S)NCc2ccc(F)cc2)cc1` (centres undefined), the result in assay [2] and in assay [3] was inactive.
As for `Cc1cc(C)c(NC(=O)C2CCCN2C(=O)NC2CCCCC2)c(C)c1` (centres undefined), the outcome in assay [2] and in assay [3] was inactive.
